This is a sample that favours compounds with a hit; in the whole collection about 10% have one here.
G9a inh: inhibitors of human histone lysine methyltransferase G9a | Potency, µM (series often up to 102 µM), inactives show at the highest dose activity, negative = inhibition, actives largely listed as inhibitors | AID 504332 | G9a H3K9 monomethylation, AlphaScreen, 2 h | Q96KQ7 | actives 8.8% (n = 350,000); also: potency is read from the fitted curve at half-maximal effect; % is scaled to controls: 0 for no effect and ±100 for the full control effect; nearly all actives have a fitted effect of over 75% in size
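Readings reflect AlphaScreen signal from monomethyl-H3K9 antibody detection. HMT at 20 nM; substrate b-H3K9 500 nM; cofactor SAM 20 uM; 2 h RT reaction; compounds tested as titrations in qHTS with 15 min preincubation.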
Six1-Eya2 inh: blocks human Six1 binding to Eya2. Q15475+O00167. AlphaScreen GST-Six1/His-Eya2 binding, biochemical; hits give low values. activity change, % (concentration not given with the values). actives 0.56% (n = 360,000). AID 651725; in the data active = activity change below about -65%; inconclusive = mostly about -30% to -63%; also: % is scaled to controls: 0 for no effect and ±100 for the full control effect
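AlphaScreen with GST-Six1 and His-Eya2 (5X mix: 250 nM and 500 nM), glutathione donor and nickel acceptor beads; buffer 50 mM Tris pH 8.0, 300 mM NaCl, 1 mM TCEP; 1 h at 37 C in the dark.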
HP1b chromo inh: inhibitors of HP1-beta chromodomain binding to methylated histone tails; P83916; AlphaScreen HP1-beta / biotin-H3K9me3 peptide binding; Potency, µM (titrated, usually from 114 µM), without a hit: at the top dose activity change, negative = inhibition, actives largely listed as inhibitors; actives 0.56% (n = 390,000); also: potency is read from the fitted curve at half-maximal effect; nearly all actives have a fitted effect of over 70% in size
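Compound inhibition of the preformed complex between 50 nM HP1-beta and 50 nM biotinylated H3K9me3 peptide was read by AlphaScreen. Buffer was PBS pH 7.4 with 0.01% Tween-20. Incubations ran 30 min at room temperature, with 10 ug/mL donor/acceptor beads.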
CtBP-E1A inh: blocks the CtBP interaction with E1A | AlphaScreen GST-E1A/His-CtBP binding, 1536-well; hits give low values | activity change, % (concentration not given with the values) | actives 0.49% (n = 340,000) | AID 651724; in the data active = activity change below about -65%; inconclusive = mostly about -30% to -63%; also: % is scaled to controls: 0 for no effect and ±100 for the full control effect
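In 5 uL wells, 23 nL compound meets equimolar GST-E1A and His-CtBP (5X stock 125 nM each) for 2 h, 37 °C. Beads (5X, 50 ug/mL) then 1 h, 37 °C, dark.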
JMJD2A Tudor: inhibitors of human JMJD2A Tudor domain; AlphaScreen JMJD2A-Tudor / H3K4me3 peptide binding; Potency, µM (top dose mostly 114 µM), for inactives: top-dose activity change, negative = inhibition, hits mostly inhibitors; actives 4.4% (n = 390,000); AID 504339; also: potency is read from the fitted curve at half-maximal effect; % is scaled to controls: 0 for no effect and ±100 for the full control effect; nearly all actives have a fitted effect of over 50% in size
BAZ2B block: inhibitors of human BAZ2B bromodomain. AlphaScreen BAZ2B-H3K14Ac peptide displacement. actives 4.4% (n = 360,000). AID 504333. Potency, µM (top dose mostly 114 µM), without a hit: at the top dose activity change, negative = inhibition, actives largely listed as inhibitors. Q9UIF8; also: potency is read from the fitted curve at half-maximal effect; % is scaled to controls: 0 for no effect and ±100 for the full control effect; nearly all actives have a fitted effect of over 60% in size
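BAZ2B (50 nM) with biotin-H3(5-23)K14Ac peptide (50 nM) in PBS pH 7.4, 0.01% Tween-20, preformed 30 min, then compound 30 min at room temperature; top concentration 110uM. AlphaScreen streptavidin donor/nickel chelate acceptor beads (10 ug/mL final), 20 min dark, signal read.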
Starred values were filed as active, the others as inactive; ? = inconclusive; · = not tested or not shown; ! = a repeat was not active; [ ] = another dose, or the depositor's remark. Unless noted, calls follow the shape of the dose curve; as a rule, active = well fitted inhibition curve with a large enough effect; inconclusive = small, poorly fitted or top-dose-only effect; inactive = no such curve, though single readings can be large or run the other way.

SMILES	G9a inh	Six1-Eya2 inh	HP1b chromo inh	CtBP-E1A inh	JMJD2A Tudor	BAZ2B block
COc1ccccc1/C=C/C=N/N1CCN(Cc2ccc(Cl)cc2)CC1	?	?	40µM*	?	45µM*	32µM*
C=CC1=C(C(=O)O)N2C(=O)[C@@H](NC(=O)/C(=N\O)c3csc(N)n3)[C@H]2SC1 (stereo in doubt)	·	-90*	5%	-85*	20µM*	·
CC1=C(C(=O)Nc2ccc(C)cc2C)C(c2cccs2)n2nc(SCc3cccc(C)c3)nc2N1 (stereo unspecified)	-4%[59 µM]	·	26%	·	-12%	?
O=C1c2ccccc2C(=O)N1c1ncccc1O	·	·	·	·	-19%	·
Cc1nn(S(=O)(=O)c2ccc(Cl)cc2)c(C)c1Sc1ccc([N+](=O)[O-])cc1	-10%[59 µM]	1	-21%	9	-35%	-32%
CCc1ccc(N=c2c([N+](=O)[O-])nn(-c3ccc4c(c3)OCCO4)n2O)cc1	18µM*	-22	?	?	32µM*	25µM*
Cn1c(CSc2nc3ccccc3s2)nc2ccccc21	-50%	-2	45%	1	11%	-1%
O=C1CCCC2=C1C(c1ccco1)Nc1ccc3ccccc3c12 (stereo unspecified)	16µM*	?	50µM*	0	40µM*	13µM*
CC1CCc2c(sc3nc(CN4CCN(S(=O)(=O)c5ccccc5[N+](=O)[O-])CC4)[nH]c(=O)c23)C1 (stereo unspecified)	-6%[59 µM]	2	8%	6	-33%	-8%
COc1ccccc1NC(=O)N1CCCC(CNC(=O)c2ccccc2Cl)C1 (stereo unspecified)	1%[0.0925 µM]	3	21%	-3	-2%	-1%
O=C(NC1CCCC1)c1cc(S(=O)(=O)N2CCOCC2)c(Cl)cc1Cl	-8%[59 µM]	-10	23%	0	-15%	-1%
Cc1cc(C(C)(C)C)ccc1OCCCCN1CCCC1	?	0	-4%	-1	7.1µM*	-29%
CCCCn1c(SCC(=O)Nc2cc(C)on2)nc2cc(S(N)(=O)=O)ccc21	?	-1	20%	-11	-17%	13%
CCCN1C(=O)/C(=C\C=C2/Sc3ccccc3N2CCO)SC1=S	?	6	3%	-10	-10%	-28%
C=CCOC(=O)C1=C(C)NC(SCC(=O)NC(=O)OCC)=C(C#N)C1c1cccnc1 (stereo unspecified)	50µM*	-5	45%	6	-5%	-6%
COc1ccc(Nc2c3ccccc3nc3ccccc23)cc1	40µM*	-12	-20%	?	?	?
CCOC(=O)N1CCC(NC(=O)c2ccc3c(c2)N(Cc2ccc(Cl)cc2)C(=O)c2ccccc2S3(=O)=O)CC1	-47%[59 µM]	·	20%	·	-20%	-13%
COc1ccc(S(=O)(=O)N(C)c2ccc(C(=O)N3CCN(C)CC3)cc2)cc1	50µM*	-11	28%[57 µM]	3	3%	-5%
O=C(O)C1CC(O)CN1c1nc(Cl)ccc1[N+](=O)[O-] (stereo unspecified)	34%[12.7 µM]	12	-13%	0	-20%	-30%
Cc1ccc(C(=O)NC(=S)Nc2ccc(N3CCOCC3)cc2)c(C)c1	·	-11	?	-11	?	22µM*
CCC1c2ccc(C)n2CCN1C(=O)Nc1ccccc1C(=O)OC (stereo unspecified)	50µM*	2	8%	-1	-32%	-28%
O=C(NCCC1=CCCCC1)C1CC(=O)N(Cc2ccccc2)C1 (stereo unspecified)	8%	4	50%	10	8%	1%
COC(=O)c1cc(=O)n(-c2ccc(F)cc2)c(=Nc2ccc(F)cc2)s1	40µM*	2	-14%	-9	?	?
Nc1[nH]c(=O)nc(Nc2ccccc2)c1N=O	·	?	34%	-66*	35µM*	·
Cc1ccc(NC(=O)CN2C(=O)N/C(=C/c3ccco3)C2=O)cc1	0%[0.0925 µM]	-14	5%	-1	-33%	-7%
SMILES	G9a inh	Six1-Eya2 inh	HP1b chromo inh	CtBP-E1A inh	JMJD2A Tudor	BAZ2B block
O=C(CSc1nnc(-c2cccnc2)o1)Nc1cccc(Cl)c1	45µM*	4	29%	0	-8%	-8%
CC(=O)N1CCN(c2ccc(NCc3ccc4c(c3)OCO4)cc2)CC1	?	-17	-21%	-9	?	?
Cn1c(SCC2CCCO2)nnc1-c1cccc([N+](=O)[O-])c1 (stereo unspecified)	-6%	-2	35%	8	-9%	0%
Cc1ccc(N2C(N)=C(C#N)C(c3ccsc3)C3=C2CC(C)(C)CC3=O)cc1 (stereo unspecified)	60%[12.7 µM]	2	39%	20	-30%	-36%
COc1cc(/C=N/NC(=O)[C@H](Cc2c[nH]c3ccccc23)NC(=O)OCC(C)C)cc([N+](=O)[O-])c1O	?	?	-17%	-25	?	40µM*
CCOC(=O)CN1NC2(CCCC(C)C2)NC1=S (stereo unspecified)	10µM*	3	38%	1	50µM*	-4%
O=C(COc1ccccc1)Nc1nc(-c2ccncc2)cs1	8.9µM*	4	-19%	-24	-6%	-13%
Cc1ccc(OCC(=O)c2c(O)c3ccccc3oc2=O)cc1C	12%[12.7 µM]	-1	16%	5	40µM*	?
COc1cccc(NC(=O)Nc2ccc3nc(N4CCN(C)CC4)cc(C)c3c2)c1	-43%[59 µM]	·	13%	·	-28%	-26%
CCOC(=O)c1c(C)[nH]c(CCC(=O)Nc2cc(C)cc(C)c2)c1C	1%[59 µM]	·	6%[57 µM]	·	-17%	-1%
CCCCCC(=O)Nc1ccc(-c2nnc3n2CCCCC3)cc1	·	2	34%	5	-3%	-10%
O=C(Nc1nnc2n1CCS2)c1ccc(F)cc1F	2.2µM*	·	13%[57 µM]	·	50µM*	50µM*
CCCOc1ccc(CNC(=O)C2CCN(c3nc4ccccc4nc3C(F)(F)F)CC2)cc1	-2%[59 µM]	·	15%	·	1%	0%
CC1(C)Cc2nc3sc(C(=O)O)c(N)c3cc2CS1	50µM*	·	·	·	·	·
COc1ccc(NS(=O)(=O)c2cccc3ccccc23)cc1	·	11	4%	9	-11%	·
COc1ccc(NC(=O)CN2CCN(C3c4ccccc4-c4ccccc43)CC2)c(OC)c1	45µM*	5	-18%	-3	?	?

High-throughput results as filed in PubChem.
